Experimental data taken from PubChem BioAssay (NCATS).
Where “and” joins values, the source holds several entries; their conditions need not be identical. Equal values may be shown once. Results filed as inconclusive are left out. Entries that show only a call come without a potency. Calls of active or inactive are those of the source. Unless noted, calls follow the shape of the dose curve; as a rule, active = well fitted curve in the direction sought with a large enough effect; inconclusive = small, poorly fitted or top-dose-only effect, or another doubt; inactive = no such curve, though single readings can be large; an effect the other way counts as inactive or inconclusive.

Experiments:
[1] = Cell Viability - N2a (AID 540); conditions: N2a mouse neuroblastoma cell viability; activity change, negative = cytotoxicity: at 92.2 µM (top of the series);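 also: cells exposed to compound for 40 h at 37 °C; nearly all actives have a fitted effect of over 45% in size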
In short: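 Luminescent ATP signal (CellTiter-Glo, 20 min at room temperature) served as the viability read-out after N2a cells were treated with compounds for 40 hours at 37 °C. Concentration-response data were fitted to the Hill equation for AC50.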

[2] = Cell Viability - H-4-II-E (AID 543); also: nearly all actives have a fitted effect of over 35% in size
In short: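 Luminescent ATP signal (CellTiter-Glo) served as the viability read-out, with cytotoxicity seen as a concentration-dependent ATP drop. Cells were treated for 40 hours in complete medium. AC50 values derive from Hill-equation modelling.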

[3] = MultiTox-Fluor Cytotoxicity Assay - LYMP1-001 - Live Cells (AID 947)
[4] = MultiTox-Fluor Cytotoxicity Assay - LYMP1-002 - Dead Cells (AID 960); also: nearly all actives have a fitted effect of over 60% in size
In short: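 LYMP1-002 cells 2500/well; 5 hr 37 C pre-incubation; compound 16 hr 37 C; MultiTox-Fluor reagent 60 min RT; dead-cell fluor Ex/Em 485/520. Norm. to DMSO (0%) vs 15 uM tetraoctylammonium bromide (100%); Hill AC50.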

[5] = Cell Viability - LYMP2-005 (AID 967)
In short: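 CellTiter-Glo luminescence (cellular ATP) read-out; LYMP2-005 lymphoblastoid cells, 2500/well, 5 h pre-incubation, then 24 h compound exposure at 37 C in complete medium. Tetraoctylammonium bromide positive control; AC50 by standard Hill fit.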

[6] = Cell Viability - LYMP1-002 - Assay at 40 hr (AID 994); also: nearly all actives have a fitted effect of over 60% in size
In short: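 Luminescent ATP signal served as the viability readout, with decreases taken as toxicity. Cells were treated with compounds across a concentration range for 40 hours at 37 C, and AC50 values came from standard Hill modeling.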

[7] = target: Estrogen receptor (Homo sapiens) (UniProt P03372); assay: qHTS assay for small molecule agonists of estrogen receptor alpha signaling (AID 588514; calls by dose curve; also: nearly all actives have a fitted effect of over 70% in size)
In short: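 Cells were plated at 5000/well, incubated 4 hrs at 37 C, dosed with compound titration series, incubated 18 hrs at 37 C, loaded with CCF4 dye for 2 hrs at RT, then fluorescence was read.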

[8] = target: Glucocorticoid receptor (Homo sapiens) (UniProt P04150); assay: qHTS assay for small molecule agonists of glucocorticoid receptor signaling (AID 588532; active = well fitted curve in the direction sought with a large enough effect in the signal ratio, with a control signal flat; the % refers to the signal ratio); conditions: HeLa MMTV-bla, beta-lactamase ratio, agonist, 18 h; stronger effect = higher value; percent of dexamethasone control, DMSO zero
In short: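 Cells were plated and rested 3-5 h at 37 C, compounds were added in titration and incubated 18 h, then CCF4 substrate was loaded for 2 h at RT before reading blue/green fluorescence. EC50 came from Hill-equation fitting.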

[9] = target: Glucocorticoid receptor (Homo sapiens) (UniProt P04150); assay: qHTS assay for small molecule antagonists of glucocorticoid receptor signaling (AID 588533; active = well fitted inhibition curve with a large enough effect in the signal ratio, with a control signal flat, not every such curve was filed as active; the % refers to the signal ratio)
In short: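 Antagonist-mode qHTS: compound titrations added to GRE-bla HeLa cells, then dexamethasone 2 nM final; 18 h, 37 C. CCF4 FRET fluorescence normalized to dexamethasone and DMSO; IC50 from Hill fit.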

[10] = target: Peroxisome proliferator-activated receptor delta (Homo sapiens) (UniProt Q03181); assay: qHTS assay for small molecule agonists of peroxisome proliferator-activated receptor delta signaling (AID 588534; calls by dose curve)
In short: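 Fluorescence from CCF4 substrate cleavage by beta-lactamase reporter, read 2 hrs at RT, measured agonist activity. Compounds were tested with 18 hrs exposure at 37 C. Concentration-response data fitted to Hill equation.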

[11] = qHTS assay for small molecule antagonists of peroxisome proliferator-activated receptor delta signaling (AID 588535; active = well fitted inhibition curve with a large enough effect in the signal ratio, with a control signal flat, not every such curve was filed as active; the % refers to the signal ratio;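 as to max response: cells co-treated with a PPAR-delta agonist as stimulator during compound exposure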); conditions: HEK293T PPARd-UAS-bla, beta-lactamase FRET ratio, 18 h; 460 nm channel
In short: (§1)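 Antagonist-mode beta-lactamase reporter (GeneBLAzer PPAR-delta-UAS-bla) in HEK293T cells, 2% charcoal/dextran FBS, 4000 cells/well. Compound titrations, 18 h at 37 C; CCF4 ratio read, IC50 and efficacy from Hill fits.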

[12] = target: Peroxisome proliferator-activated receptor delta (Homo sapiens) (UniProt Q03181); assay: as above
In short: as §1

[13] = target: Peroxisome proliferator-activated receptor gamma (Homo sapiens) (UniProt P37231); assay: qHTS assay for small molecule antagonists of peroxisome proliferator-activated receptor gamma signaling (AID 588537; active = well fitted inhibition curve with a large enough effect in the signal ratio, with a control signal flat, not every such curve was filed as active; the % refers to the signal ratio;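 also: reporter cells co-stimulated with 50 nM rosiglitazone agonist during compound treatment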)
In short: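 PPARγ-UAS-bla HEK293 cells (3000/well) in 1% charcoal/dextran-stripped FBS are treated with compound, then stimulated with 50 nM rosiglitazone for 16 h at 37 °C. Read-out is CCF4 β-lactamase fluorescence after 2 h at RT. IC50 comes from Hill fits normalised to rosiglitazone and DMSO.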

[14] = target: Vitamin D3 receptor (Homo sapiens) (UniProt P11473); assay: qHTS assay for small molecule antagonists of vitamin D receptor signaling (AID 588541; calls by dose curve;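 also: receptor activated by calcitriol during compound treatment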)
In short: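 VDR-UAS-bla HEK293T cells in 2% charcoal-stripped FBS were stimulated with 1-alpha,25-dihydroxyvitamin D3 (3 nM final) plus compound for 16 h at 37 C. The beta-lactamase CCF4 readout was normalized to 50 nM agonist and DMSO, and Hill fits gave IC50.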

[15] = Cell Viability - HUV-EC-C (AID 542); also: nearly all actives have a fitted effect of over 35% in size
In short: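 qHTS cytotoxicity: HUV-EC-C, 1000 cells/well, 5 hr settle, compound 40 hr 37 °C, CellTiter-Glo, luminescence. AC50 via Hill equation.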

[16] = target: Peroxisome proliferator-activated receptor gamma (Homo sapiens) (UniProt P37231); assay: qHTS assay for small molecule agonists of peroxisome proliferator-activated receptor gamma signaling (AID 588536; active = well fitted curve in the direction sought with a large enough effect in the signal ratio, with a control signal flat, not every such curve was filed as active; the % refers to the signal ratio)
In short: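 HEK293 UAS-bla reporter line, 1% charcoal/dextran FBS; titration, 16 h, 37 C; CCF4 loading 2 h RT; fluorescence 460/530 nm. Normalized to rosiglitazone 2 uM = 100%, DMSO = 0%.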

[17] = target: Vitamin D3 receptor (Homo sapiens) (UniProt P11473); assay: qHTS assay for small molecule agonists of vitamin D receptor signaling (AID 588543; calls by dose curve)
In short: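 GeneBLAzer VDR-UAS-bla HEK293T cells in 2% charcoal-stripped FBS medium were dosed with compound titrations for 16 h at 37 °C; CCF4 β-lactamase readout (405 nm ex, 460/530 nm em). EC50 and efficacy from Hill fits, normalized to 50 nM calcitriol (100%) and DMSO (0%).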

[18] = qHTS assay for small molecule activators of the nuclear factor-kappa B (NF-kB) signaling pathway (AID 651749; active = well fitted activation curve with a large enough effect in the signal ratio; the % refers to the signal ratio); conditions: NF-kB-bla ME-180 cells, beta-lactamase FRET ratio, 16 h; stronger effect = higher value
In short: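 NF-kB-bla ME-180 cells carrying a beta-lactamase reporter under an NF-kB response element, 2,000 cells/well, exposed to compound for 16 hr at 37C; FRET-based beta-lactamase fluorescence read-out of pathway activation.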

[19] = target: Bile acid receptor (Homo sapiens) (UniProt Q96RI1); assay: qHTS assay for small molecule agonists of farnesoid X receptor signaling (AID 588527; calls by dose curve); conditions: HEK293T FXR-UAS-bla, beta-lactamase ratio, 16 h; stronger effect = higher value
In short: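 Quantitative HTS used FXR-UAS-bla HEK293T cells with 16 h compound incubation at 37 C. EC50 values came from concentration-response curves normalized to chenodeoxycholic acid.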

[20] = qHTS assay for small molecule agonists of the antioxidant response element (ARE) signaling pathway (AID 651741; active = well fitted activation curve with a large enough effect in the signal ratio; the % refers to the signal ratio; also: potency is read from the fitted curve at half-maximal effect)
In short: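 CellSensor ARE-bla HepG2 cells (2,000/well) carrying ARE-driven beta-lactamase, exposed 16 h at 37 C. LiveBLAzer B/G FRET substrate added for 2 h at room temperature; fluorescence intensity read.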

Peroxisome proliferator-activated receptor delta (Homo sapiens), sequence (Q03181 whole entry, looked up): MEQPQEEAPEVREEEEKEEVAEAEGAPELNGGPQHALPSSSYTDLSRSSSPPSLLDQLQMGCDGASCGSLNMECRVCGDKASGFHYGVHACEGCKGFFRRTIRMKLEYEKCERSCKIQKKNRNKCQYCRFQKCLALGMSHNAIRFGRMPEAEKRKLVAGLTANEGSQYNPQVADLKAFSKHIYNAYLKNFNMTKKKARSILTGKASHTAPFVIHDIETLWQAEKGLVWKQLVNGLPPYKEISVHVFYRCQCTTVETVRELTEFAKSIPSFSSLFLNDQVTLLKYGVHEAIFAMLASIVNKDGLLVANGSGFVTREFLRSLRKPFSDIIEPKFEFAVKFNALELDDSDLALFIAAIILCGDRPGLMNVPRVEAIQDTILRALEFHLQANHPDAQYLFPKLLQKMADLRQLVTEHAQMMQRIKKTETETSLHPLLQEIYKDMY
Glucocorticoid receptor (Homo sapiens), sequence (P04150 whole entry, looked up): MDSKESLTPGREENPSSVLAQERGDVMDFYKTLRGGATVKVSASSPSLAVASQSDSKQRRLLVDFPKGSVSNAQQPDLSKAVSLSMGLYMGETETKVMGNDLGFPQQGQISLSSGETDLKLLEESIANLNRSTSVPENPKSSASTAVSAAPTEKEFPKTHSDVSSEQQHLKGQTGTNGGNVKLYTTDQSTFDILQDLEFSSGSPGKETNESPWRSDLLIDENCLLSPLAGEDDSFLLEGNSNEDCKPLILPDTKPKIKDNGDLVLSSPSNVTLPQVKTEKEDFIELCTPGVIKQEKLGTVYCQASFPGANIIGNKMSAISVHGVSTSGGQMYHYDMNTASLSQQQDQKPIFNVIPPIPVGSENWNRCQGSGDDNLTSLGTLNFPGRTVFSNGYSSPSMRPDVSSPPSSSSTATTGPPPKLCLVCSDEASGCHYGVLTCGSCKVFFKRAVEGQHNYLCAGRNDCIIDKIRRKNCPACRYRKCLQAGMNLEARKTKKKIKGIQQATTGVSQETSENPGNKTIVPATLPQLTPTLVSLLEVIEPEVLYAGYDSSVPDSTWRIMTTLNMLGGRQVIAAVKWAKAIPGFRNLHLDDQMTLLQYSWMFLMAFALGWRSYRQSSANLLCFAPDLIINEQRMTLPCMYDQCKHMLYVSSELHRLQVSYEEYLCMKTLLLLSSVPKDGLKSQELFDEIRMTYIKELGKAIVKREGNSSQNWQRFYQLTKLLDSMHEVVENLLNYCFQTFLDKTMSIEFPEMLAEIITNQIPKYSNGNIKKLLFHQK
Estrogen receptor (Homo sapiens), sequence (P03372 whole entry, looked up): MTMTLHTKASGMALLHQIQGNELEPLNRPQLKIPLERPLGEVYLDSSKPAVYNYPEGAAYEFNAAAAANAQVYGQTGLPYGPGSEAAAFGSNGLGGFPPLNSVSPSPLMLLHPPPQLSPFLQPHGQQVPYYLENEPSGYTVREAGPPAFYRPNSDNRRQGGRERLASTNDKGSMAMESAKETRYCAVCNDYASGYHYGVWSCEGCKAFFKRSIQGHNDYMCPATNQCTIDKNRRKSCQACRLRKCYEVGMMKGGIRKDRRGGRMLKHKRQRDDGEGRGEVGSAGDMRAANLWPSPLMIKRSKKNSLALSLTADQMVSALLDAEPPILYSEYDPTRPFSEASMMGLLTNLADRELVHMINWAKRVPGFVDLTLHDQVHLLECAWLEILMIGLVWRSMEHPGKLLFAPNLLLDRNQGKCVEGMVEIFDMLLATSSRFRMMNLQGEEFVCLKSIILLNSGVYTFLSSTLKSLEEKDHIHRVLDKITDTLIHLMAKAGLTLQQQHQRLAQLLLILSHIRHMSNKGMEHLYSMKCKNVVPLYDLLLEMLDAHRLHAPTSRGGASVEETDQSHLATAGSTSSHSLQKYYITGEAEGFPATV
Vitamin D3 receptor (Homo sapiens), sequence (P11473 whole entry, looked up): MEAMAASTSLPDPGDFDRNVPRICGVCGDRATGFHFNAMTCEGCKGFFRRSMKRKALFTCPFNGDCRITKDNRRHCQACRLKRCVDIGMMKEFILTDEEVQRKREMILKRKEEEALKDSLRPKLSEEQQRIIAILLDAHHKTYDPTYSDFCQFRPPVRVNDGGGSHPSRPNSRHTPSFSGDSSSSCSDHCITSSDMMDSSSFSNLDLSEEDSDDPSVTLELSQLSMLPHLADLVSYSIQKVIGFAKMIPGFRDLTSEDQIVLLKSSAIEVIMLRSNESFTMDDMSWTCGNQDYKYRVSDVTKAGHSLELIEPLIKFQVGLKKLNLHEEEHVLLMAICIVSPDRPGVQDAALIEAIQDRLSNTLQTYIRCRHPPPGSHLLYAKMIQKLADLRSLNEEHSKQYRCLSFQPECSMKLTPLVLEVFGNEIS
Peroxisome proliferator-activated receptor gamma (Homo sapiens), sequence (P37231 whole entry, looked up): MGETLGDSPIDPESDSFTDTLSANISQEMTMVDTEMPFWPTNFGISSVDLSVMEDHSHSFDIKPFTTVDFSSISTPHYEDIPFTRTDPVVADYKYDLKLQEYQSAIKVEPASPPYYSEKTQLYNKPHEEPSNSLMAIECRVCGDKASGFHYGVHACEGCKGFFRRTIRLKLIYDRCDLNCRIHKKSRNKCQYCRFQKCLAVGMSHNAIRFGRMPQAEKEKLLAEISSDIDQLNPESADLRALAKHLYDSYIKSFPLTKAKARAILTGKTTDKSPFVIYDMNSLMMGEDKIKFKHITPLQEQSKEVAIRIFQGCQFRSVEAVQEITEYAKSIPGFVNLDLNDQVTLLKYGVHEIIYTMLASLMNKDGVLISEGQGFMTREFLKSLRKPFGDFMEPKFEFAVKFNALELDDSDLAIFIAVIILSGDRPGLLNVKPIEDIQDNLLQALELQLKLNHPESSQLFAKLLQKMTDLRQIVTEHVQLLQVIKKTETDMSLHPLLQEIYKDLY
Bile acid receptor (Homo sapiens), sequence (Q96RI1 whole entry, looked up): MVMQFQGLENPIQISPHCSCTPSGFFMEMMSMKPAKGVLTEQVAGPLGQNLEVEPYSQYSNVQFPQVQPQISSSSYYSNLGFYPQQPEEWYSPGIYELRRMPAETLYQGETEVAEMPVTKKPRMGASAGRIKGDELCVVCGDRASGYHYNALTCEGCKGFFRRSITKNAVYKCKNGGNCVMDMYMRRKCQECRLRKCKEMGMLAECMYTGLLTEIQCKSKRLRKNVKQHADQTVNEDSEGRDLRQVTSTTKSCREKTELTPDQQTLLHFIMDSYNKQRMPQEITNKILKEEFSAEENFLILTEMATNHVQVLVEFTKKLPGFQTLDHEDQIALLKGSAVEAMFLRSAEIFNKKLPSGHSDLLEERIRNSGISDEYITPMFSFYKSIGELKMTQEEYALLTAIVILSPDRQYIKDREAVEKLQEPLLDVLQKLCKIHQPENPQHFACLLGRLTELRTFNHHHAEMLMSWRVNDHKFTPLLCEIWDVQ

Row | Compound | Potency [1] | Potency [2] | outcome [3] | Potency [4] | Potency [5] | Potency [6] | Potency [7] | activation [8] | outcome [9] | outcome [10] | max response [11] | outcome [12] | Potency [13] | outcome [14] | Potency [15] | outcome [16] | outcome [17] | activation [18] | activation [19] | Potency [20]
1 | Cc1ccc([N+](=O)[O-])cc1 | inactive | inactive | inactive | inactive | inactive | inactive | inactive | -2.83% (inactive) | inactive | inactive | 22.5% | inactive | inactive | inactive |  |  |  |  |  | 
2 | Clc1ccc(C(Cl)(Cl)Cl)cc1Cl | inactive |  | inactive |  | inactive | inactive | inactive |  | inactive | inactive |  |  | inactive | inactive | inactive | inactive | inactive | -1.35% (inactive) |  | 
3 | O=S(=O)(O)F | inactive | inactive | inactive | inactive | inactive |  |  |  |  | inactive | 7.1% | inactive |  | inactive | inactive |  | inactive |  | 0.0183% (inactive) | inactive
4 | Clc1ccc(C(Cl)(Cl)Cl)c(Cl)c1 | inactive | inactive |  | inactive | inactive |  |  |  |  | inactive | 5.85% | inactive | inactive | inactive | inactive | inactive | inactive |  |  | inactive
5 | O=[N+]([O-])c1ccccc1-c1ccccc1 | inactive | inactive | inactive | inactive | inactive | inactive | inactive |  |  |  |  |  |  |  | inactive | inactive |  |  |  | inactive
6 | ClC(Br)Br | inactive | inactive | inactive | inactive | inactive |  | inactive |  | inactive |  | 2.53% | inactive | inactive |  |  | inactive |  | 1.19% (inactive) |  | 
7 | CCCCCCCCCCCOC(=O)c1ccccc1C(=O)OCCCCCCCCCCC | inactive | inactive |  | inactive | inactive | inactive | inactive | 3.4% (inactive) | inactive | inactive | -38.8% | inactive | inactive | inactive |  | inactive | inactive |  |  | inactive
8 | O=NN1CCCCC1 | inactive | inactive |  |  |  | inactive |  | 0.249% (inactive) | inactive |  | -27.9% | inactive |  | inactive |  | inactive |  |  |  | inactive
9 | Nc1ccc2ccccc2c1 | inactive |  | inactive |  | inactive | inactive | inactive |  |  |  |  |  |  | inactive | inactive |  | inactive |  |  | 
10 | S=c1[nH]c2ccccc2[nH]1 | inactive |  |  | inactive | inactive | inactive |  | -3.9% (inactive) | inactive |  |  |  | inactive |  | inactive | inactive |  |  |  | 
11 | OCCBr | inactive | inactive |  | inactive |  | inactive | inactive | -2.73% (inactive) | inactive |  |  |  | inactive | inactive | inactive | inactive | inactive | 0.0665% (inactive) | -2.65% (inactive) | 
12 | C=CCc1cc(OC)c2c(c1)OCO2 | inactive |  | inactive | inactive | inactive |  |  | -4.93% (inactive) | inactive | inactive |  |  |  | inactive | inactive |  |  | -0.352% (inactive) |  | 
13 | CCC#N | inactive | inactive | inactive | inactive |  |  |  | -7.32% (inactive) | inactive | inactive | -1.4% | inactive |  | inactive | inactive |  | inactive | -1.07% (inactive) | -0.411% (inactive) | inactive
14 | O=C(O)C(Cl)(Cl)Br | inactive |  | inactive | inactive | inactive |  |  | -2.11% (inactive) | inactive | inactive |  |  | inactive | inactive | inactive | inactive |  |  | -1.03% (inactive) | 42.2 µM (active)
15 | CC(C)(C)c1ccccc1O | inactive | inactive | inactive | inactive | inactive | inactive |  | 2.08% (inactive) and 7.02% (inactive) | inactive |  | 11% and 14.4% | inactive | inactive |  | inactive |  | inactive | -0.0104% (inactive) and -1.11% (inactive) |  | inactive
16 | Oc1cccc(Cl)c1 | inactive |  | inactive | inactive |  | inactive | inactive | -11.4% (inactive) | inactive |  |  |  | inactive | inactive | inactive | inactive |  | -0.548% (inactive) | 2.65% (inactive) | 
17 | CN(C)c1ccccc1 | inactive | inactive | inactive | inactive |  | inactive |  | -11% (inactive) | inactive |  |  |  |  | inactive | inactive |  | inactive |  | -2.07% (inactive) | inactive
18 | Nc1cccc2ccccc12 | inactive |  | inactive | inactive | inactive | inactive | inactive |  |  | inactive |  |  |  |  | inactive | inactive |  |  |  | 
19 | C=CC(=O)OCCN(C)C | inactive |  | inactive | inactive | inactive |  |  | 1.15% (inactive) |  | inactive | 29.8% | inactive |  | inactive | inactive |  | inactive | -1.13% (inactive) |  | inactive
20 | ClCCOCCCl | inactive | inactive |  |  |  |  |  | 0.183% (inactive) | inactive |  | 5.43% | inactive |  |  | inactive | inactive |  | -0.467% (inactive) | -1.24% (inactive) | inactive
21 | COC(=O)Nc1cccc(OC(=O)Nc2cccc(C)c2)c1 | inactive |  |  | inactive |  | inactive |  | -3.09% (inactive) | inactive |  |  |  |  |  | inactive | inactive |  | -1.26% (inactive) | 0.654% (inactive) | 
